A short description of experiment [1]: qHTS assay to test for compound auto fluorescence at 535 nm (green) in HEK293 cells (AID 720680). A general note: Quantitative high-throughput screening tests each substance at several concentrations.
Experiment [2] can be described thus: qHTS assay to test for compound auto fluorescence at 460 nm (blue) in HEK293 cell free culture (AID 720681). The method, boiled down:
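Compounds were added to cell-free DMEM with 10% FBS and fluorescence read directly. The blue channel used 405 nm excitation and 460 nm emission, with triamterene as the reference fluorophore.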

Experiment [3] is described as follows: qHTS assay to test for compound auto fluorescence at 535 nm (green) in HEK293 cell free culture (AID 720682). The method, boiled down: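 Read-out: 485/535 nm fluorescence intensity, calibrated against fluorescein. Medium only (DMEM + 10% FBS, no cells); test compound or DMSO vehicle added by pintool before plate reading.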
A short description of experiment [4]: qHTS assay to test for compound auto fluorescence at 590 nm (red) in HEK293 cell free culture (AID 720683). The method, boiled down: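 Cell-free wells of DMEM with 10% FBS received compound, and intrinsic fluorescence was read at excitation/emission 540/590 nm. Values expressed as equivalence to Rose Bengal sodium.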
Experiment [5] is described as follows: qHTS assay to test for compound auto fluorescence at 590 nm (red) in HepG2 cell free culture (AID 720684). The method, boiled down: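 Compounds are added to culture medium (MEM, 10% FBS) lacking cells, then fluorescence is read at excitation 540 nm, emission 590 nm, with Rose Bengal sodium as the equivalency standard.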
Experiment [6] can be described thus: qHTS assay to test for compound auto fluorescence at 460 nm (blue) in HepG2 cell free culture (AID 720685). A digest of the protocol: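 Compound (23 nL) or DMSO pinned into cell-free MEM with 10% FBS; blue fluorescence read at 405/460 nm excitation/emission, expressed as auto-fluorescence equivalency to triamterene.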
Experiment [7] in a line: qHTS assay to test for compound auto fluorescence at 535 nm (green) in HepG2 cell free culture (AID 720686).
Experiment [8] in a line: qHTS assay to test for compound auto fluorescence at 460 nm (blue) in HepG2 cells (AID 720687). A digest of the protocol: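 HepG2 cells in MEM with 10% FBS, attached overnight at 37 C, were exposed to compound or DMSO for 1 hr at 37 C, 5% CO2. Blue fluorescence was read at 405/460 nm, with triamterene as reference fluorophore.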
Experiment [9] has as its target Glucocorticoid receptor (Homo sapiens) (UniProt P04150). Briefly: qHTS assay to identify small molecule agonists of the glucocorticoid receptor (GR) signaling pathway (AID 720691; active means well fitted activation curve with a large enough effect in the signal ratio in the repeat runs, not every such curve was filed as active; the % refers to the signal ratio). As to conditions: GR-bla HeLa, beta-lactamase reporter ratio, 18 h; activation: at 62.4 µM (top of the series). A digest of the protocol: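 Beta-lactamase reporter activity, read as fluorescence intensity, was measured in GR-bla HeLa cells exposed to compounds for 18 h at 37 C and then loaded with LiveBLAzer B/G FRET substrate for 2 h at room temperature.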

Experiment [10] shares this target. Kind of experiment: qHTS assay to identify small molecule antagonists of the glucocorticoid receptor (GR) signaling pathway (AID 720692; active means well fitted inhibition curve with a large enough effect in the signal ratio in the repeat runs, not every such curve was filed as active; the % refers to the signal ratio). The method, boiled down: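 Fluorescence from cleaved LiveBLAzer B/G FRET substrate reports GRE-driven beta-lactamase in HeLa cells; compounds are tested against 5 nM dexamethasone (final) over 18 h at 37 C, substrate incubation 2 h at room temperature.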

Experiment [11] in a line: qHTS assay to identify small molecule antagonists of the glucocorticoid receptor (GR) signaling pathway - cell viability counter screen (AID 720693). Further: nearly all actives have a fitted effect of over 55% in size.
The nature of experiment [12]: qHTS assay for identifying genotoxic compounds that show differential cytotoxicity against isogenic chicken DT40 cell lines with known DNA damage response pathways - Rev3 mutant cell line (AID 743014). Further: nearly all actives have a fitted effect of over 55% in size.
Experiment [13] in a line: qHTS assay for identifying genotoxic compounds that show differential cytotoxicity against isogenic chicken DT40 cell lines with known DNA damage response pathways - Rad54/Ku70 mutant cell line (AID 743015). Further: nearly all actives have a fitted effect of over 60% in size.
Experiment [14] is described as follows: qHTS assay to identify small molecule antagonists of the androgen receptor (AR) signaling pathway - cell viability counter screen (AID 743033; further: nearly all actives have a fitted effect of over 45% in size).
Experiment [15] can be described thus: qHTS assay to identify small molecule antagonists of the androgen receptor (AR) signaling pathway using the MDA cell line - cell viability counter screen (AID 743041; further: nearly all actives have a fitted effect of over 45% in size). The method, boiled down: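 Same-well cytotoxicity was assessed by CellTiter-Fluor in MDA-kb2 AR-luc cells after 16 h of compound treatment under R1881 agonism.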
The nature of experiment [16]: qHTS assay for identifying genotoxic compounds that show differential cytotoxicity against isogenic chicken DT40 cell lines with known DNA damage response pathways - wild type cell line (AID 743012). Further: nearly all actives have a fitted effect of over 60% in size. Further: potency means the concentration at half of the fitted maximal effect. A digest of the protocol: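 Quantitative HTS on parental DT40 cells: 40 h compound treatment at 37 C/5% CO2, with viability then determined by CellTiter-Glo luminescence. Values serve as the DNA repair-proficient reference for differential cytotoxicity.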

Experiment [17] addresses Androgen receptor (Homo sapiens) (UniProt P10275). Briefly: qHTS assay to identify small molecule agonists of the androgen receptor (AR) signaling pathway using the MDA cell line (AID 743040; further: nearly all actives have a fitted effect of over 20% in size). A digest of the protocol:
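Human breast carcinoma MDA-kb2 reporter cells (MMTV-luc, AR/GR elements) were treated for 16 h at 37C in 0% CO2 following a 5 h settling period. Signal was quantified by ONE-Glo luminescence.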

For experiment [18] the target is unchanged. Briefly: qHTS assay to identify small molecule antagonists of the androgen receptor (AR) signaling pathway using the MDA cell line (AID 743042; further: nearly all actives have a fitted effect of over 55% in size). The method, boiled down:
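MDA-kb2 breast carcinoma cells carrying MMTV-luciferase (AR/GR responsive) were co-treated with compounds and the agonist R1881 for 16 h at 37C. Inhibition read as ONE-Glo luminescence; CellTiter-Fluor fluorescence measured in parallel for cytotoxicity.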

Experiment [19] shares this target. Kind of experiment: qHTS assay to identify small molecule antagonists of the androgen receptor (AR) signaling pathway (AID 743035; active means well fitted inhibition curve with a large enough effect in the signal ratio in the repeat runs, not every such curve was filed as active; the % refers to the signal ratio). A digest of the protocol:
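Cell line: GeneBLAzer AR-UAS-bla GripTite (HEK293). Stimulus: R1881 added after compound. Exposure: 16 h, 37C, 5% CO2. Readout: LiveBLAzer B/G FRET fluorescence after 2 h at room temperature.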

The target is the same in experiment [20]. Kind of experiment: qHTS assay to identify small molecule agonists of the androgen receptor (AR) signaling pathway (AID 743036; active means well fitted activation curve with a large enough effect in the signal ratio in the repeat runs, with a control signal flat, not every such curve was filed as active; the % refers to the signal ratio). A digest of the protocol: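 HEK293 cells stably carrying a UAS-driven beta-lactamase reporter (GeneBLAzer AR-UAS-bla-GripTite) were plated at 2,000 cells/well, rested 4 h at 37C, then exposed to compounds in DMSO for 16 h. LiveBLAzer B/G FRET substrate was added for 2 h at room temperature; fluorescence read.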

Records with an inconclusive call do not appear. Calls of active or inactive are those of the source. Unless noted, the call rests on the fitted dose curve; in most records, active means well fitted curve in the direction sought with a large enough effect in the repeat runs; inconclusive means weak or mixed curves; inactive means no such curve, though single readings can be large; an effect the other way counts as inactive or inconclusive.

Androgen receptor (Homo sapiens), sequence (P10275 whole entry, looked up): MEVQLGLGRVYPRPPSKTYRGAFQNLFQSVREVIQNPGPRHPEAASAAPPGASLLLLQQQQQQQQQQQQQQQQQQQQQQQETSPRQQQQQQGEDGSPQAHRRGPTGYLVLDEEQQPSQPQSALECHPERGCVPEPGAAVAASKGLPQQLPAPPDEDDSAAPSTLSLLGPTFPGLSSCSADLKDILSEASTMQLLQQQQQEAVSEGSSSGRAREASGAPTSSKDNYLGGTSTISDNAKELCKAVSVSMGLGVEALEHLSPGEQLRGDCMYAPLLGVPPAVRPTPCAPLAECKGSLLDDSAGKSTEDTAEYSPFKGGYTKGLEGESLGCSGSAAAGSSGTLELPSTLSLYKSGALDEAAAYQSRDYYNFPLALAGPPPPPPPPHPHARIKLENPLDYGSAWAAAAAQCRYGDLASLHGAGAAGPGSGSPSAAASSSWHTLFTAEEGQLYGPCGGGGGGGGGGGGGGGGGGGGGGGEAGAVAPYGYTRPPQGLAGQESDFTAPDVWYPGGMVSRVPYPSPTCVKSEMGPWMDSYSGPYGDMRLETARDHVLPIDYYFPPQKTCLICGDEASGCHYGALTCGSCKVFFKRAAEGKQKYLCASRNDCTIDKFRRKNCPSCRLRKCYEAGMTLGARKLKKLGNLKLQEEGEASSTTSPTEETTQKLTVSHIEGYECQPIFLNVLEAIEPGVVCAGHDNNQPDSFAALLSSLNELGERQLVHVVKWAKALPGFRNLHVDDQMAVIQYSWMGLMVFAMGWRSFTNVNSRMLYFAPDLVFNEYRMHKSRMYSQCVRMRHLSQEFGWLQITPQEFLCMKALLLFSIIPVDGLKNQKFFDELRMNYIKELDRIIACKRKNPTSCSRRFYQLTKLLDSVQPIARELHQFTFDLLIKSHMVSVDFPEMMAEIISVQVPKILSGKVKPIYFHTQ
Glucocorticoid receptor (Homo sapiens), sequence (P04150 whole entry, looked up): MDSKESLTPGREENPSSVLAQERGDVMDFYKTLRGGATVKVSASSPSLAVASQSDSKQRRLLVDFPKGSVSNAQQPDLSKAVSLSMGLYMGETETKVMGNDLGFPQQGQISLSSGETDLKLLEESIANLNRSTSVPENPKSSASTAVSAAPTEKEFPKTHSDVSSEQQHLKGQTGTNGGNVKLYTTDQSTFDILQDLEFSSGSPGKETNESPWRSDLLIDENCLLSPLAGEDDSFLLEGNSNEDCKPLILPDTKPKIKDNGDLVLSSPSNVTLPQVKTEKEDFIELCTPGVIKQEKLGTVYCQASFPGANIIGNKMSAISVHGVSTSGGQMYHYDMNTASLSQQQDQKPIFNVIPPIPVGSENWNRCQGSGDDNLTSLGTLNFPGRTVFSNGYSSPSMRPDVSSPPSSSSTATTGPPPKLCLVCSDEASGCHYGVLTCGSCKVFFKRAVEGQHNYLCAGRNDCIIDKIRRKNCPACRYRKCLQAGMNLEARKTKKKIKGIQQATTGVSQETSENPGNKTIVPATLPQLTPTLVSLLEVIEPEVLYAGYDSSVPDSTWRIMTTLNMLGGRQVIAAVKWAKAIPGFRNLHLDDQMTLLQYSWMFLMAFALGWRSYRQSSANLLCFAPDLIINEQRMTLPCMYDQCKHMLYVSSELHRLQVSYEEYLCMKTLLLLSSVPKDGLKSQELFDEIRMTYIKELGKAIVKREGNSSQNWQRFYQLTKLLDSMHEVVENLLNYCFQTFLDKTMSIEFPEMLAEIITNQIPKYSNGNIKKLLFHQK

On to `COC1=C(C(=O)O)N2C(=O)[C@@H](NC(=O)[C@H](N)C3=CCC=CC3)[C@H]2SC1`, for which the Potency result in experiment [1], in experiment [2], in experiment [3], in experiment [4], in [5] and in [7] was “inactive” each time. Besides, the Potency entry in experiment [9], in experiment [10], in experiment [11], in experiment [12], in [13] and in experiment [14] was “inactive” throughout. The compound was called inactive in experiment [6] and in experiment [8].
On to `O=C1NCCN1c1ncc([N+](=O)[O-])s1`, for which the Potency result in experiment [1], in experiment [2], in experiment [3], in [4], in experiment [5] and in experiment [7] was “inactive” each time. Besides, the Potency entry in experiment [9], in [10], in [11], in experiment [12], in experiment [13] and in experiment [14] was “inactive” in each case. In experiment [15], the Potency entry was “inactive”. For the same compound, the compound was called inactive in experiment [6] and in [8].
Consider `COc1ccc(C[C@@H](C)NC[C@H](O)c2ccc(O)c(NC=O)c2)cc1`, for which the Potency entry in [1], in [2], in [3], in experiment [4], in [5] and in experiment [7] was “inactive” each time. In addition, the Potency result in experiment [9], in experiment [10], in experiment [11], in experiment [14] and in [15] was “inactive” each time. For the same compound, the compound was called inactive in experiment [6] and in experiment [8]. Moreover, the Potency in experiment [16] was 29.8 µM (active).
Take `Cc1cccc(C)c1Nc1ncccc1C(=O)O`: the Potency entry in experiment [1], in experiment [2], in experiment [3], in experiment [4], in experiment [5] and in experiment [7] was “inactive” in each case. Moreover, the Potency result in experiment [9], in experiment [10], in experiment [11], in experiment [12], in [13] and in experiment [14] was “inactive” in each case. Moreover, the Potency entry in experiment [17], in [15] and in [18] was “inactive” each time. The compound was called inactive in experiment [6] and in [8].
For `CC(C)=CCC/C(C)=C/C=C/C(C)=C/C=C/C(C)=C/C=C/C=C(C)/C=C/C=C(C)/C=C/C=C(\C)CCC=C(C)C`, the Potency entry in experiment [1], in [2], in experiment [3], in experiment [4], in [5] and in experiment [7] was “inactive” throughout. For the same compound, the Potency result in experiment [9], in experiment [10], in [11], in experiment [14], in [17] and in [15] was “inactive” in each case. In addition, in experiment [18], the Potency entry was “inactive”. Besides, the compound was classed as inactive in [6] and in [8].
In the case of `CO/N=C(\C(=O)N[C@@H]1C(=O)N2C(C(=O)O)=C(CSC(=O)c3ccco3)CS[C@H]12)c1csc(N)n1`, the Potency entry in experiment [1], in experiment [2], in experiment [3], in experiment [4], in experiment [5] and in experiment [7] was “inactive” each time. For the same compound, the Potency entry in [9], in experiment [10], in experiment [11], in [16], in [13] and in [19] was “inactive” throughout. Besides, the Potency result in experiment [20], in experiment [17], in experiment [15] and in [18] was “inactive” in each case. Besides, the outcome in [6] and in [8] was inactive.
In the case of `NC(=O)OC[C@@H]1[C@H](NC(=O)/C(=N\OCC(=O)O)c2csc(N)n2)C(=O)N1S(=O)(=O)O`, the Potency result in [1], in experiment [2], in [3], in experiment [4], in experiment [5] and in [7] was “inactive” in each case. In addition, the Potency entry in experiment [9], in experiment [10], in experiment [11], in [13], in experiment [14] and in experiment [15] was “inactive” throughout. In addition, the call in experiment [6] and in experiment [8] was inactive.
Consider `CCCC(=O)Nc1c(I)cc(I)c(CC(CC)C(=O)O)c1I` (configuration not stated), for which the Potency entry in [1], in experiment [2], in experiment [3], in experiment [4], in experiment [5] and in experiment [7] was “inactive” in each case. For the same compound, the Potency entry in experiment [9], in experiment [10], in experiment [11], in [12], in experiment [13] and in experiment [14] was “inactive” each time. Besides, the Potency entry in experiment [15] was “inactive”. Besides, the compound was called inactive in [6] and in experiment [8].

The values above are taken from PubChem BioAssay (Tox21).
